Results on six compounds are retold here after PubChem BioAssay.

Each structure is given as a SMILES string. “And” between values parts separate entries of the source, which are not always exact repeats. Equal values may be shown once. The source made the active and inactive calls.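 The calls were made as follows, unless noted: active = thallium flux through the channel raised or lowered by more than 3 SD from vehicle-only wells, actives on both sides; inactive = the rest.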

A short description of test [1]: liver-stage malaria parasite growth inhibition, primary screen, cell-based, HepG2, luciferase luminescence, HepG2 viability (AID 624349; in the data active = parasite load remaining mostly below about 12%, no sharp cut-off; inactive = mostly above about 10%;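 also: 100% = mean of DMSO negative control wells on the same plate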). The following applies: P. berghei liver stage in HepG2, luciferase luminescence, concentration not given here; parasite load remaining: stronger effect = lower value; viability: measured here: HepG2 viability without parasites.
Test [2] is described as follows: Cy5 fluorescence interference with SSB-bound oligo, artefact control for HCV NS3 helicase inhibitor project, biochemical, NIH Clinical Collection, E. coli SSB (AID 743268; call rule not given here).
Test [3] concerns Hepatitis C virus NS3 helicase. Nature of the test: HCV NS3 helicase inhibitors, primary screen, biochemical, fluorescence polarization, NIH Clinical Collection (AID 743270; call rule not given here). The following applies: NS3 helicase binding to Cy5-dT15 DNA, stronger effect = higher value, concentration not given here. In general terms: In fluorescence polarisation assays a small probe gives low polarisation when free and higher when bound to something large.

For test [4], the target named is Single-stranded DNA-binding protein (Escherichia coli (strain K12)) (UniProt P0AGE0). Nature of the test: E. coli SSB displacement from DNA, counter-screen for HCV NS3 helicase inhibitor project, biochemical, fluorescence polarization, NIH Clinical Collection (AID 743271; in the data active = inhibition above about 28%). The following applies: stronger effect = higher value, concentration not given here. (Counterscreens check selectivity or assay interference.)

The nature of test [5]: fluorescence interference in NS3h assay format, artefact control for HCV NS3 helicase inhibitor project, biochemical, NIH Clinical Collection (AID 743272; call rule not given here;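 also: HCV NS3 helicase with a Cy5 labelled single stranded DNA probe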). The following applies: fluorescence interference counterscreen, stronger effect = lower value.
The nature of test [6]: modulation of C. elegans fzo-1 (AID 1259413; call rule not given here;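 also: fzo-1 mutant C. elegans worms in liquid wells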). The settings on record: C. elegans fzo-1 modulator screen, mean read-out; stronger effect = higher value.
Test [7] in a line: sensitizers of A549 cells to miR-34 induction, primary screen, imaging, A549 dox-inducible miR-34, nuclei and caspase counts (AID 1347080;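 active = compounds whose cell count with miR-34 switched on is under 0.7 times the count with it off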). The following applies: A549 miR-34 inducible, Hoechst nuclei count, 48 h.
The nature of test [8]: survival rescue of mitochondrial mutant cells in low glucose, primary screen, MELAS cybrids, Rieske KO mouse fibroblasts, CellTiter-Glo (AID 1508586;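 active = mean z-score across replicates of 1.96 or higher in either the MELAS or the Rieske mutant cell line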;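 also: z relative to plate mean and SD of compound and empty wells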). In general terms: Cellular ATP, detected with luciferase, serves as a proxy for viable cell number.
Test [9] in a line: viability rescue of complex I mutant cybrids, primary screen, cell-based, galactose medium, ATP luminescence (AID 1645843;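 active = z-score of at least 1.8 in each of two replicates, scored against plate mean and spread of sample wells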;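 also: positive z means more ATP and so rescue of galactose-driven cybrid death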). The following applies: complex I mutant cybrid cells, 72 h, stronger effect = higher value.
In a further test the test system is F380Y. Nature of the test: modulators of BK channel variants, profiling panel, selectivity assay, cell-based, U2OS BacMam, thallium flux, beta subunits (AID 1259406).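 Also: initial slope of Thallos dye fluorescence rise after thallium is added; log ratio against the mean of 0.3% DMSO vehicle wells on the same plate.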 The settings on record: at 30 µM.
The test system of another test is F380Y/beta1. The test is described as above. The settings on record: at 30 µM.
The subject of a further test is F380Y/beta2Delta. The test is described as above. The settings on record: at 30 µM.
Another test has as its system F380Y/beta4. The test is described as above. The following applies: at 30 µM.
The target in test [10] is Calcium-activated potassium channel subunit alpha-1 (Homo sapiens) + Leucine-rich repeat-containing protein 26 (Homo sapiens) (UniProt Q12791+Q2I0M4). The test is described as above. The settings on record: F380Y/Slo1WT/gamma1, at 30 µM.
For a further test, the system named is R275C. The description is as above. The following applies: at 30 µM.
The subject of another test is R275C/beta1. The description is as above. The following applies: at 30 µM.
For a further test, the system named is R275C/beta2Delta. The test is described as above. The following applies: at 30 µM.
Another test concerns R275C/beta4. The test is described as above. The following applies: at 30 µM.
For another test, the system named is R275C/Slo1WT/beta2. Described as above. The settings on record: at 30 µM.
Setting [11] is: stronger effect = lower value, cell number ratio, induced over uninduced.
Setting [12] is: measured here: relative caspase fold change +Dox/-Dox.
[13] abbreviates: measured here: total cells with miR-34 induction, stronger effect = lower value.
[14] abbreviates: measured here: total cells without miR-34 induction.
Where [15] appears, read: MELAS cybrid survival, CellTiter-Glo 48 h, stronger effect = higher value.
[16] abbreviates: Rieske KO mouse fibroblast survival, CellTiter-Glo 72 h.

Calcium-activated potassium channel subunit alpha-1 (Homo sapiens) + Leucine-rich repeat-containing protein 26 (Homo sapiens), sequence (Q2I0M4 whole entry, looked up, one chain of several): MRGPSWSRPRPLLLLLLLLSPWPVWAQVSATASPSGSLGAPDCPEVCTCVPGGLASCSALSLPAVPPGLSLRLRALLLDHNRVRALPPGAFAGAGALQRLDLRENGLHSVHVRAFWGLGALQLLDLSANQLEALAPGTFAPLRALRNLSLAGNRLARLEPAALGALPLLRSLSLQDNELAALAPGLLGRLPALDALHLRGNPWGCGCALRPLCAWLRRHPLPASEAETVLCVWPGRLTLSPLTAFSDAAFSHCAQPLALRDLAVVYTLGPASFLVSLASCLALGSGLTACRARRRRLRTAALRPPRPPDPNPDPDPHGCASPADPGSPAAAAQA

What is called viability is a read-out of living cells in per cent, often relative to untreated cells. The term inhibition denotes the drop in the measured response relative to a control, in per cent. For the compound `CSc1nc2cc(Oc3cccc(Cl)c3Cl)c(Cl)cc2[nH]1`, the parasite load remaining in test [1] is 14.4% (inactive). For the same compound, the viability in test [1] was 78.3%. For the same compound, the fluorescence ratio is 0.98 (inactive) in test [2] and 0.96 (inactive) in test [5]. Moreover, the inhibition in test [3] was 5.94% (inactive); in test [4] it was 3.75% (inactive). Further, the mean signal in [6] was 206 (inactive). Further, the fold change was 0.963 (inactive) and 0.988 (inactive) in [7] (setting [11]); 1.31 and 0.403 in [7] (setting [12]). For the same compound, the cell count in [7] (setting [13]) was 5860 and 7990; in test [7] (setting [14]) it was 6080 and 8080. The z-score in test [8] (setting [15]) was -0.167 (inactive) and -0.17 (inactive); in test [8] (setting [16]), -0.137 and -0.629; in [9] it was -1.88 (inactive). The log fold change Tl+ flux in the test with F380Y is -0.0619 (inactive); in the test with F380Y/beta1 it was 0.0498 (inactive); in the test on F380Y/beta2Delta it was -0.03 (inactive); in the test with F380Y/beta4, 0.0138 (inactive); in test [10], -0.000443 (inactive); in the test on R275C it was 0.0179 (inactive). The log fold change Tl+ flux in the test with R275C/beta1 was 0.416 (active); in the test on R275C/beta2Delta it was 0.248 (active); with R275C/beta4 it was 0.0585 (inactive); with R275C/Slo1WT/beta2 it was 0.0178 (inactive).
For `Cc1cccc(CCN2CCC(C(=O)c3ccc(NS(C)(=O)=O)cc3)CC2)n1`, in test [1], the parasite load remaining is 49.2% (inactive). For the same compound, in test [1], the viability was 75.4%. For the same compound, the fluorescence ratio in [2] is 0.97 (inactive); in test [5], 0.95 (inactive). Also, in test [3], the inhibition was -6.33% (inactive). Further, in [6], the mean signal is 229 (inactive). Also, the fold change was 0.911 (inactive) and 0.937 (inactive) and 0.845 (inactive) in [7] (setting [11]); 1.08 and 1.19 and 0.815 in [7] (setting [12]). For the same compound, the cell count in [7] (setting [13]) is 9110 and 5280 and 8030; in test [7] (setting [14]) it was 10000 and 5630 and 9500. The z-score in test [9] was 0.46 (inactive) and -0.045 (inactive). The log fold change Tl+ flux in the test with F380Y was 0.00945 (inactive); in the test with F380Y/beta1, 0.0315 (inactive); in the test on F380Y/beta2Delta, 0.0105 (inactive); in the test on F380Y/beta4, -0.0658 (inactive); in [10], 0.0152 (inactive); with R275C it was -0.00568 (inactive). For the same compound, the log fold change Tl+ flux in the test with R275C/beta1 was 0.0227 (inactive); in the test on R275C/beta2Delta it was -0.0466 (inactive); in the test on R275C/beta4 it was 0.0164 (inactive); in the test on R275C/Slo1WT/beta2 it was -0.028 (inactive).
In the case of `CN(C)CCOc1ccc(/C(=C(/CCCl)c2ccccc2)c2ccccc2)cc1`, the parasite load remaining in test [1] was 2.65% (inactive) and 4% (inactive). For the same compound, the viability in test [1] was 97.2% and 73.5%. In addition, the fluorescence ratio in [2] was 0.79 (active); in test [5], 0.82 (inactive). For the same compound, the inhibition in test [3] was -1.97% (inactive); in test [4], 20.1% (inactive). Further, the mean signal in [6] is 204 (inactive). In addition, the fold change in test [7] (setting [11]) was 0.93 (inactive) and 0.787 (inactive); in [7] (setting [12]), 0.696 and 1.39. In addition, the cell count in [7] (setting [13]) is 6550 and 5410; in test [7] (setting [14]), 7040 and 6880. Moreover, the z-score was -2.09 (inactive) and -0.316 (inactive) in test [8] (setting [15]); -0.803 and -1.13 in test [8] (setting [16]); -2.31 (inactive) in test [9]. In addition, the log fold change Tl+ flux was 0.00227 (inactive) with F380Y; -0.0377 (inactive) in the test on F380Y/beta1; 0.0156 (inactive) in the test on F380Y/beta2Delta; 0.0185 (inactive) with F380Y/beta4; -0.0413 (inactive) in test [10]; -0.0555 (inactive) in the test on R275C. For the same compound, the log fold change Tl+ flux in the test on R275C/beta1 is 0.25 (active); in the test on R275C/beta2Delta it was -0.123 (active); in the test on R275C/beta4, -0.0377 (inactive); in the test with R275C/Slo1WT/beta2, -0.045 (inactive).
In the case of `CNCC[C@H](Oc1cccc2ccccc12)c1cccs1`, the parasite load remaining in [1] is 36.5% (inactive) and 51.1% (inactive) and -0.135% (inactive). Also, the viability in test [1] was 101% and 64.7% and 0.245%. Moreover, the fluorescence ratio in test [2] is 0.96 (inactive) and 0.95 (inactive); in test [5], 0.93 (inactive) and 0.89 (inactive). The inhibition in [3] is 1.19% (inactive) and -5.46% (inactive); in test [4], 2.98% (inactive) and -4.33% (inactive). In addition, the mean signal in test [6] is 220 (inactive). For the same compound, the fold change in [7] (setting [11]) is 0.93 (inactive); in [7] (setting [12]), 4.69. The cell count in test [7] (setting [13]) stood at 10400; in test [7] (setting [14]), 11200. Also, the log fold change Tl+ flux with F380Y is -0.075 (inactive); in the test with F380Y/beta1 it was -0.085 (inactive); in the test on F380Y/beta2Delta, 0.0364 (inactive); with F380Y/beta4, -0.0361 (inactive); in [10], 0.0212 (inactive); with R275C, 0.0449 (inactive). In addition, the log fold change Tl+ flux was 0.207 (active) with R275C/beta1, 0.066 (inactive) in the test on R275C/beta2Delta, 0.129 (active) in the test on R275C/beta4 and 0.0145 (inactive) in the test with R275C/Slo1WT/beta2.
As to `Cc1cc2c(s1)Nc1ccccc1N=C2N1CCN(C)CC1`, the parasite load remaining in test [1] was 58.8% (inactive) and 82.2% (inactive) and 32.6% (inactive). Further, the viability in test [1] was 151% and 67.6% and 138%. Moreover, the fluorescence ratio was 1.04 (inactive) in test [2] and 1 (inactive) in test [5]. Further, the results for the inhibition in [3] and in test [4] were -1.19% (inactive) and -3.18% (inactive), respectively. In [6], the mean signal is 245 (inactive). Moreover, the z-score in [8] (setting [15]) is -0.362 (inactive) and 0.328 (inactive) and 0.46 (inactive); in test [8] (setting [16]), 0.469 and -0.59 and 1.26; in [9], -0.17 (inactive) and -0.015 (inactive). For the same compound, the log fold change Tl+ flux was 0.136 (active) in the test with F380Y; 0.0857 (inactive) in the test with F380Y/beta1; 0.0704 (inactive) in the test with F380Y/beta2Delta; 0.111 (active) with F380Y/beta4; -0.004 (inactive) in [10]; -0.00393 (inactive) with R275C. In addition, the log fold change Tl+ flux with R275C/beta1 was 0.000391 (inactive); with R275C/beta2Delta it was -0.0244 (inactive); in the test on R275C/beta4, -0.0479 (inactive); in the test on R275C/Slo1WT/beta2 it was 0.0472 (inactive).
For the compound `COc1c(N2C[C@@H]3CCCN[C@@H]3C2)c(F)cc2c(=O)c(C(=O)O)cn(C3CC3)c12`, the parasite load remaining in [1] was 52.8% (inactive). Besides, in test [1], the viability is 70.8%. Further, the mean signal in [6] was 299 (inactive). In addition, the fold change in test [7] (setting [11]) is 0.953 (inactive); in test [7] (setting [12]) it was 0.781. The values for the cell count in test [7] (setting [13]) and in [7] (setting [14]) were 7060 and 7410, respectively. Also, the z-score was -0.444 (inactive) and -0.324 (inactive) in test [8] (setting [15]); 0.523 and -0.694 in test [8] (setting [16]). The log fold change Tl+ flux in the test with F380Y was 0.00312 (inactive); with F380Y/beta1, -0.0479 (inactive); in the test with F380Y/beta2Delta, 0.0707 (inactive); in the test with F380Y/beta4, 0.0364 (inactive); in [10] it was 0.0216 (inactive); with R275C, -0.02 (inactive). The log fold change Tl+ flux in the test with R275C/beta1 is -0.0156 (inactive); in the test with R275C/beta2Delta, 0.0202 (inactive); with R275C/beta4, 0.0129 (inactive); with R275C/Slo1WT/beta2, 0.0157 (inactive).
